A short description of experiment [1]: A CellTox Green Cytotoxicity Assay to monitor cytotoxicity in HepG2 cells - 8 hour (AID 1224890). Further: nearly all actives have a fitted effect of over 45% in size. In short, it runs like this:
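HepG2 cells, 600/well, preincubated 5 h with CellTox Green dye, then exposed to Tox21 compounds in DMSO at 37 C for up to 40 h. Dead-cell DNA fluorescence read at the indicated time point.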

A short description of experiment [2]: qHTS assay to identify small molecule antagonists of the estrogen receptor alpha (ER-alpha) signaling pathway using the BG1 cell line in the presence of 0.1 nM 17-beta-estradiol - cell viability counter screen (AID 1259241). Further: nearly all actives have a fitted effect of over 40% in size. Further: potency means the concentration at half of the fitted maximal effect. In short, it runs like this:
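Viability in VM7Luc4E2 cells after 22 hr compound exposure under 0.1 nM 17beta-estradiol stimulation, by CellTiter-Fluor.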
A general note: In qHTS, concentration-response curves come from the screen itself.

Experiment [3] is described as follows: qHTS assay to identify small molecule antagonists of the androgen receptor (AR) signaling pathway using the MDA cell line in the presence of 0.5 nM R1881 - cell viability counter screen (AID 1259242). Further: nearly all actives have a fitted effect of over 45% in size. Further: potency means the concentration at half of the fitted maximal effect. A digest of the protocol:
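MDA-kb2 cells (MMTV-luciferase, AR/GR responsive) were treated with compounds plus 0.5 nM R1881 (final) for 16 hr at 37C, 0% CO2. Viability was then read in the same wells as live-cell protease fluorescence (CellTiter-Fluor, 30 min).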

Experiment [4] concerns the target Androgen receptor (Homo sapiens) (UniProt P10275). Put plainly: qHTS assay to identify small molecule antagonists of the androgen receptor (AR) signaling pathway using the MDA cell line in the presence of 0.5 nM R1881 (AID 1259243). Further: nearly all actives have a fitted effect of over 50% in size. Further: potency means the concentration at half of the fitted maximal effect. A digest of the protocol: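 MDA-kb2 cells (MMTV-luciferase, responsive to AR and GR) at 3,000/well, rested 5 h at 37C, 0% CO2, then given compounds plus 0.5 nM R1881 (final) for 16 hr. Luciferase read with ONE-Glo after 30 min at room temperature.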

Experiment [5] in a line: qHTS assay to identify small molecule HDAC inhibitors - cell viability counter screen (AID 1259365). Further: nearly all actives have a fitted effect of over 50% in size. Further: potency means the concentration at half of the fitted maximal effect. In short, it runs like this: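 Cytotoxicity was gauged in wild-type HCT-116 cells after a brief 2hr treatment with DMSO-dissolved compounds at 37C and 5% CO2, using CellTiter-Glo luminescence developed for 30min at room temperature.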
Experiment [6] is described as follows: qHTS assay to identify small molecule agonists of the sonic hedgehog signaling (Shh) pathway - cell viability counter screen (AID 1259366). Further: nearly all actives have a fitted effect of over 50% in size. Further: potency means the concentration at half of the fitted maximal effect. A digest of the protocol: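 Stable Gli1-Luc NIH/3T3 clone, 2,000 cells/well. Compound exposure 24hr at 37C. Read-out: CellTiter-Fluor fluorescence.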
Experiment [7] can be described thus: qHTS assay to identify small molecule antagonists of the sonic hedgehog signaling (Shh) pathway - cell viability counter screen (AID 1259367). Further: nearly all actives have a fitted effect of over 55% in size. Further: potency means the concentration at half of the fitted maximal effect. In short, it runs like this:
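Seed 3T3 Gli1-Luc cells at 2,000 per well; incubate 4 hr; add compound in DMSO, then conditioned medium; incubate at 37C with 5% CO2; add CellTiter-Fluor after 23 hr; read fluorescence 1 hr later.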

Experiment [8] is described as follows: qHTS assay to identify small molecule agonists of the sonic hedgehog signaling (Shh) pathway (AID 1259368; calls by dose curve;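 further: NIH/3T3-derived 3T3Gli1-Luc cells carrying a stable Gli1-driven firefly luciferase reporter; series mostly up to about 92 µM; nearly all actives have a fitted effect of over 15% in size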). In short, it runs like this:
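NIH/3T3-derived 3T3Gli1-Luc cells with stably integrated Gli1-driven firefly luciferase, 2,000 cells/well, compounds added after 4 hr. Incubated 24 hr at 37C, 5% CO2; luminescence read after 30 min with luciferase reagent at room temperature.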

A short description of experiment [9]: qHTS assay to identify small molecule antagonists of the sonic hedgehog signaling (Shh) pathway (AID 1259369; calls by dose curve; further: nearly all actives have a fitted effect of over 45% in size). In short, it runs like this:
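NIH/3T3-derived Gli1-Luc reporter cells plated 4 h, dosed with compound, then stimulated with conditioned medium for 24 h at 37 C. Firefly luciferase luminescence read after 30 min with detection reagent at room temperature.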

Experiment [10] concerns the target Estrogen receptor beta (Homo sapiens) (UniProt Q92731). As to the kind of experiment: qHTS assay to identify small molecule agonists of the estrogen receptor beta (ER-beta) signaling pathway (AID 1259377; active means well fitted activation curve with a large enough effect in the signal ratio in the repeat runs, not every such curve was filed as active; the % refers to the signal ratio). In short, it runs like this: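 Measured by fluorescence intensity from a B/G FRET beta-lactamase substrate (2 h, room temperature) in ER-beta-UAS-bla HEK293T cells treated with DMSO-dissolved compounds for 16 hr at 37C and 5% CO2.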

Experiment [11] is described as follows: qHTS assay to identify small molecule agonists of the androgen receptor (AR) signaling pathway in the presence of an antagonist - cell viability counter screen (AID 1259379). Further: nearly all actives have a fitted effect of over 25% in size. Further: potency means the concentration at half of the fitted maximal effect. A digest of the protocol:
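MDA-kb2 cells (MMTV-luciferase, AR/GR), 3,000/well, 5 h attachment, then 3.0 µM nilutamide (final) and compounds at 15 concentrations. Viability by CellTiter-Fluor fluorescence after 16 h at 37 °C, 0% CO2, in the reporter wells.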

A short description of experiment [12]: qHTS assay to identify small molecule agonists of the estrogen receptor beta (ER-beta) signaling pathway - cell viability counter screen (AID 1259380). Further: nearly all actives have a fitted effect of over 30% in size. Further: potency means the concentration at half of the fitted maximal effect. In short, it runs like this:
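ER-beta-UAS-bla HEK293T cells in medium with 2% charcoal-stripped FBS, pre-incubated 6 hr, then treated 16 hr at 37C. Cytotoxicity read in the same wells by CellTiter-Glo luminescence after 30 min at room temperature.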

Experiment [13] addresses Androgen receptor (Homo sapiens) (UniProt P10275). Put plainly: qHTS assay to identify small molecule agonists of the androgen receptor (AR) signaling pathway in the presence of an antagonist (AID 1259381; calls by dose curve; further: nearly all actives have a fitted effect of over 15% in size). A digest of the protocol:
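MDA-kb2 cells carrying MMTV-luciferase (AR/GR responsive), 3,000 cells/well, co-treated with 3.0 uM nilutamide final. Compounds at 15 concentrations, 16 hr at 37C without CO2. Luciferase luminescence read after 30 min with ONE-Glo.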

The nature of experiment [14]: qHTS assay to identify small molecule antagonists of the estrogen receptor beta (ER-beta) signaling pathway - cell viability counter screen (AID 1259382). Further: series mostly up to about 92 µM; nearly all actives have a fitted effect of over 55% in size. A digest of the protocol:
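ER-beta-UAS-bla HEK293T cells in 2% charcoal-stripped FBS medium, treated with compound plus 1 nM 17-beta-estradiol for 16 h at 37C. Viability read by CellTiter-Glo luminescence after 30 min at room temperature in the same wells.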

A short description of experiment [15]: qHTS assay to identify small molecule agonists or antagonists of the thyroid stimulating hormone receptor (TSHR) signaling pathway - wild type cell line counter screen (AID 1259384; calls by dose curve). A digest of the protocol:
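Wild-type Hek293 cells, 800/well, 18 h at 37C, then compound with Ro20-1724 for 30 min RT. cAMP by HTRF (cAMP-d2/anti-cAMP cryptate), 1 h RT, fluorescence read. 15 concentrations, triplicates.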

For experiment [16], the target named is Estrogen receptor (Homo sapiens) (UniProt P03372). Put plainly: qHTS assay to identify small molecule antagonists of the estrogen receptor alpha (ER-alpha) signaling pathway using the BG1 cell line in the presence of 0.1 nM 17-beta-estradiol (AID 1259244). Further: nearly all actives have a fitted effect of over 50% in size. In short, it runs like this:
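VM7Luc4E2 cells (endogenous full-length ER-alpha, 4×ERE-luciferase), kept 5 days in phenol red-free, charcoal-stripped FBS medium; 4,000 cells/well. Compounds added with 0.1 nM (final) 17beta-estradiol, 22 hr at 37C; luminescence read with ONE-Glo after 30 min.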

Experiment [17] can be described thus: qHTS assay to identify small molecule phospholipidosis (PLD) inducers (AID 1259344; active means well fitted curve in the direction sought with a large enough effect; an effect the other way counts as inactive or inconclusive). In short, it runs like this:
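Quantitative HTS in HepG2: compound plus LipidTOX Red dye for 24 h, paraformaldehyde fixation with Hoechst 33342, widefield high-content imaging; amiodarone as positive and DMSO as negative control.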

Experiment [18] can be described thus: qHTS assay to identify small molecule HDAC inhibitors (AID 1259364). Further: nearly all actives have a fitted effect of over 45% in size. Further: potency means the concentration at half of the fitted maximal effect. A digest of the protocol:
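Wild-type HCT-116 cells, plated overnight at 37 C, exposed to compounds 2 hr at 37 C; luminogenic HDAC-Glo substrate then added 30 min at room temperature. Luminescence reports relative endogenous class I/II HDAC activity.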

Experiment [19] has as its target Estrogen receptor beta (Homo sapiens) (UniProt Q92731). As to the kind of experiment: qHTS assay to identify small molecule antagonists of the estrogen receptor beta (ER-beta) signaling pathway (AID 1259378; active means well fitted inhibition curve with a large enough effect in the signal ratio in the repeat runs, not every such curve was filed as active; the % refers to the signal ratio). In short, it runs like this: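 ER-beta-UAS-bla HEK293T cells in 2% charcoal-stripped FBS medium treated with compound plus 1nM final 17-beta-estradiol for 16 hr at 37C. Beta-lactamase reporter read by FRET substrate fluorescence after 2 hours at room temperature.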

For experiment [20], the target named is Estrogen receptor (Homo sapiens) (UniProt P03372). Put plainly: qHTS assay to identify small molecule agonists of the estrogen receptor alpha (ER-alpha) signaling pathway in the presence of an antagonist (AID 1259383; calls by dose curve; further: top concentration of the series differs between compounds; nearly all actives have a fitted effect of over 15% in size). In short, it runs like this: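 VM7Luc4E2 cells express endogenous full-length ER-alpha with an ERE-luciferase reporter and were hormone-deprived for 5 days. Compounds at 15 concentrations were added with 10.0nM ICI-182,780 for 22hr at 37C. Luminescence was read with ONE-Glo.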
Estrogen receptor (Homo sapiens), sequence (P03372 whole entry, looked up): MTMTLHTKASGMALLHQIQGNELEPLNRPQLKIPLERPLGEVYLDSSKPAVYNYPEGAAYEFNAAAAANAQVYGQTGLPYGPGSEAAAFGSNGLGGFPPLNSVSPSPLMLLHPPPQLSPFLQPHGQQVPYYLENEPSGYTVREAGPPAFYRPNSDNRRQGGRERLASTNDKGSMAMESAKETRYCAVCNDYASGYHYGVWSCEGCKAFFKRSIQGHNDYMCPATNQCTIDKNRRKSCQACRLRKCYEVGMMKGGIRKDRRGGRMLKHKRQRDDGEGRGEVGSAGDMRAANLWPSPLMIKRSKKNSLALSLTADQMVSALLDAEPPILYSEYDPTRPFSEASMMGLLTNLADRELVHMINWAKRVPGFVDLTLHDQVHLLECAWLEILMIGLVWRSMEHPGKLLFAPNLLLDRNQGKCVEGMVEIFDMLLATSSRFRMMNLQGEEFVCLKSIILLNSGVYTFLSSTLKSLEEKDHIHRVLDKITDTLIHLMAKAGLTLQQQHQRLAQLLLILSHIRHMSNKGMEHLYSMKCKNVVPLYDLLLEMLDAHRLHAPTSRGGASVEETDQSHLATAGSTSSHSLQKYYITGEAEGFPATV

A number with no mark means an inactive call. Records with an inconclusive call do not appear. The source made the active and inactive calls. Unless noted, the call rests on the fitted dose curve; in most records, active means well fitted curve in the direction sought with a large enough effect in the repeat runs; inconclusive means weak or mixed curves; inactive means no such curve, though single readings can be large; an effect the other way counts as inactive or inconclusive.

Androgen receptor (Homo sapiens), sequence (P10275 whole entry, looked up): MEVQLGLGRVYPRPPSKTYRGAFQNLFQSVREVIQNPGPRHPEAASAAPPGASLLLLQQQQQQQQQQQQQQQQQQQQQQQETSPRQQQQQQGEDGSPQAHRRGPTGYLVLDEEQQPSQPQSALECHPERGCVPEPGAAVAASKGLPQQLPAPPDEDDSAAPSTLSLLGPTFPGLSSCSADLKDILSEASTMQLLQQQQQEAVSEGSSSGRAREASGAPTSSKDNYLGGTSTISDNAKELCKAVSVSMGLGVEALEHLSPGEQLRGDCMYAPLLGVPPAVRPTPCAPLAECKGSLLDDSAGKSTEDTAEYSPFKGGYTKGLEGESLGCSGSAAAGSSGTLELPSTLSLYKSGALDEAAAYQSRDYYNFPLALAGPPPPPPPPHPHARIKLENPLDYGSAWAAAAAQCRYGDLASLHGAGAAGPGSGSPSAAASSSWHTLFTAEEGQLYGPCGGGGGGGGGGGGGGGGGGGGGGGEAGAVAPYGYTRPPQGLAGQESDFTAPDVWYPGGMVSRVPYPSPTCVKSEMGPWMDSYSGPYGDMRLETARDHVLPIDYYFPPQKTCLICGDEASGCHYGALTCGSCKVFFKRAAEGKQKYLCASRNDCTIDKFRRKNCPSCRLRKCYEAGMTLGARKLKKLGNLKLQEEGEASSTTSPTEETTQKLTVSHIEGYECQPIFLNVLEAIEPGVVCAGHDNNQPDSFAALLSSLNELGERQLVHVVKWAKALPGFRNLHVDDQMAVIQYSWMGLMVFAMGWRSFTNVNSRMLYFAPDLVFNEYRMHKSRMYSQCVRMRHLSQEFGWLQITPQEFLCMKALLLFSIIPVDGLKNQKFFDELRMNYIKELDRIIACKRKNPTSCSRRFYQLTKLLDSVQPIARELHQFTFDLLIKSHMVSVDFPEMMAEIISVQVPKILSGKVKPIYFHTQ
Estrogen receptor beta (Homo sapiens), sequence (Q92731 whole entry, looked up): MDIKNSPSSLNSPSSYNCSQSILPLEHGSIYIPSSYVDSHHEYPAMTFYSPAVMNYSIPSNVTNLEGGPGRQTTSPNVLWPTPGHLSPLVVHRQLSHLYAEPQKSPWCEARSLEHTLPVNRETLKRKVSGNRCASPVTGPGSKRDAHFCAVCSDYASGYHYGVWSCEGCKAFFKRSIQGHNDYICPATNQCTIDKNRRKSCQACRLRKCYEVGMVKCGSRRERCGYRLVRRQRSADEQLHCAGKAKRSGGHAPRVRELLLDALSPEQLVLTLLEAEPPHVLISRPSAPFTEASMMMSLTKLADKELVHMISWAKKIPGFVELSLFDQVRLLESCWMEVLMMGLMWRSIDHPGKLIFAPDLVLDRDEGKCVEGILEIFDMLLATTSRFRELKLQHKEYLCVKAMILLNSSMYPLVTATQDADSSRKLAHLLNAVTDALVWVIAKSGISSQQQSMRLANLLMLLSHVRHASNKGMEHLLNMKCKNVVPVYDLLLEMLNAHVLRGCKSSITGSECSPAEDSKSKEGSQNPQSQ

On to `CCCCCCCC(=O)OCCCCCC`, for which the Potency result in experiment [1], in experiment [2], in experiment [3], in experiment [4], in experiment [5] and in experiment [6] was “inactive” each time. Also, the Potency result in [7], in [8], in experiment [9], in experiment [10], in [11] and in experiment [12] was “inactive” throughout. Further, the Potency result in experiment [13], in experiment [14] and in [15] was “inactive” in each case.
Consider `CNC1CCCN(c2c(F)cc3c(=O)c(C(=O)O)cn(C4CC4)c3c2OC)C1` (stereo not given), for which the Potency result in [1], in [2], in experiment [3], in [16], in experiment [17] and in experiment [18] was “inactive” each time. The Potency result in experiment [5], in experiment [6], in [7], in experiment [8], in [9] and in experiment [10] was “inactive” throughout. The Potency result in experiment [19], in [11], in experiment [12], in experiment [14] and in [20] was “inactive” in each case.
Consider `O=C(C(=O)c1ccco1)c1ccco1`, for which the Potency result in [1], in [2], in [3], in [4], in [16] and in experiment [18] was “inactive” throughout. The Potency result in [5], in [6], in experiment [7], in [8], in [9] and in experiment [10] was “inactive” each time. The Potency entry in experiment [19], in experiment [11], in experiment [12], in experiment [14] and in experiment [20] was “inactive” each time.
For the molecule `CCC(CO)(CO)CO`, the Potency result in experiment [1], in experiment [2], in experiment [3], in [4], in [16] and in [18] was “inactive” each time. The Potency entry in [5], in experiment [6], in experiment [7], in experiment [8], in experiment [9] and in experiment [19] was “inactive” each time. Besides, the Potency result in experiment [11], in experiment [12], in experiment [13], in experiment [14], in experiment [20] and in experiment [15] was “inactive” throughout.
Consider `O=C1CC[C@@H](C(=O)O)N1`, for which the Potency entry in [1], in [2], in experiment [3], in experiment [4], in experiment [17] and in experiment [18] was “inactive” in each case. Also, the Potency result in experiment [5], in [7], in experiment [8], in [9], in experiment [10] and in experiment [19] was “inactive” throughout. The Potency entry in [11], in experiment [12], in experiment [13] and in experiment [14] was “inactive” each time.
On to `CCN(CC)c1ccc(C(=C2C=CC(=[N+](CC)CC)C=C2)c2ccc(S(=O)(=O)O)cc2S(=O)(=O)[O-])cc1`, for which the Potency entry in [1], in experiment [8], in experiment [10], in [19] and in [13] was “inactive” each time. The Potency in [2] is 12.2 µM (active); in experiment [3], 27.3 µM (active); in experiment [4] it was 9.69 µM (active); in experiment [18] it was 3.86 µM (active); in experiment [5], 21.7 µM (active); in experiment [6], 24.3 µM (active). In addition, the Potency in experiment [7] is 17.2 µM (active); in experiment [11], 27.3 µM (active); in [12], 27.3 µM (active).
Consider `CCCCC(CC)COS(=O)(=O)O` (stereo not given), for which the Potency result in experiment [1], in [2], in [3], in experiment [16], in [17] and in experiment [18] was “inactive” throughout. Besides, the Potency result in experiment [5], in experiment [6], in [7], in experiment [8], in experiment [9] and in experiment [10] was “inactive” in each case. The Potency result in [19], in experiment [11], in experiment [12], in experiment [14], in experiment [20] and in experiment [15] was “inactive” each time.

These data come from PubChem BioAssay (Tox21).
